{
  "source": "PubChem BioAssay",
  "note": "Calls of active or inactive are those of the source. No rule for the calls is given here.",
  "data": [
    {"test": "inhibitors of hydroxyurea-induced Chk1 phosphorylation, primary screen, imaging, HeLa, phospho-Chk1 antibody, percent positive cells (AID 1186)", "settings": "hydroxyurea-induced phospho-Chk1 immunofluorescence imaging, higher = more signal", "values": [
      {"smiles": "CO[C@H]1O[C@H](CO)[C@@H](OC(=O)Nc2ccccc2-c2ccccc2)[C@H](OC(=O)Nc2ccccc2)[C@H]1OC(=O)Nc1ccccc1", "z-score": "-0.392 (inactive)"},
      {"smiles": "O=C1c2ccccc2[C@@]2(Cc3ccccc3N(Cc3ccccc3)C2=O)[C@H](c2ccc(CO)cc2)N1Cc1ccccc1Cl", "z-score": "-0.0672 (inactive)"},
      {"smiles": "CCCNC(=O)[C@@]1(c2ccc([N+](=O)[O-])cc2)CC(=O)N(C(C)C)[C@@H]1c1ccc(CO)cc1", "z-score": "-0.102 (inactive)"},
      {"smiles": "[N-]=[N+]=Nc1ccccc1C[C@@]1(C(=O)NCC(O)CO)N=C(c2ccc(OCCCO)cc2)O[C@@H]1c1ccccc1", "note": "(stereo partly specified)", "z-score": "-0.416 (inactive)"},
      {"smiles": "CC(C)C[C@@H]1NC(=O)[C@@H]2C[C@H](C(=O)NCCCCCCNC(=O)CS)[C@H](c3cccc(OCCO)c3)N2C1=O", "z-score": "-0.517 (inactive)"},
      {"smiles": "CC(=O)NCCCC[C@@H]1NC(=O)[C@H]2C[C@@H](C(=O)NCCCCCCNC(=O)CS)[C@@H](c3cccc(OCCO)c3)N2C1=O", "z-score": "0.0478 (inactive)"},
      {"smiles": "O=C1[C@@H]2[C@@H](CC(COc3ccccc3)=C([C@H](O)CCc3ccccc3)[C@@H]2CO)C(=O)N1Cc1ccccc1", "z-score": "-0.556 (inactive)"},
      {"smiles": "O=C(NCC(O)CO)[C@@]1(CCS(=O)(=O)c2ccccc2)N=C(c2ccc(OCCCO)cc2)O[C@H]1c1ccccc1", "note": "(stereo partly specified)", "z-score": "-0.579 (inactive)"},
      {"smiles": "CN(C)c1ccc(C(O)C2C=CC3C(=O)N(Cc4ccccc4)C(=O)C3N2n2cnnc2)cc1", "note": "(stereo unspecified)", "z-score": "-1.39 (inactive)"},
      {"smiles": "COCCOC(=O)N1C(=O)[C@@]2(c3cc(C#CCC(C(=O)OC)C(=O)OC)ccc31)[C@H](C(=O)Nc1nc3ccccc3s1)[C@H]1C(=O)O[C@H](c3ccccc3)[C@H](c3ccccc3)N1[C@@H]2c1ccc(OCCO)cc1", "z-score": "-0.0393 (inactive)"}
    ]},
    {"test": "inhibitors of hydroxyurea-induced Chk1 phosphorylation, primary screen, imaging, HeLa, phospho-Chk1 nuclear intensity (AID 1187); also: test concentration not given here", "settings": "hydroxyurea-induced phospho-Chk1 immunofluorescence imaging, higher = more signal", "values": [
      {"smiles": "CCCC[C@H]1OB(O)C[C@H]2C1=C(COc1ccccc1)C[C@H]1C(=O)C=CC(=O)[C@H]12", "z-score": "-0.274 (inactive)"},
      {"smiles": "COCCOC(=O)N1C(=O)[C@@]2(c3ccccc31)[C@H](C(=O)N1CCN(c3ncccn3)CC1)[C@H]1C(=O)O[C@H](c3ccccc3)[C@H](c3ccccc3)N1[C@@H]2c1ccccc1OCCO", "z-score": "-0.484 (inactive)"},
      {"smiles": "COC(=O)[C@@]1(Cc2ccccc2)[C@H]2c3cc(C(=O)N(C)C)n(CCO)c3C[C@H]2CN1C(=O)c1ccccc1", "z-score": "0.491 (inactive)"},
      {"smiles": "[N-]=[N+]=Nc1ccccc1[C@@H]1OC(c2ccc(OCCCO)cc2)=N[C@]1(Cc1ccccc1)C(=O)NCCN1CCOCC1", "z-score": "-0.456 (inactive)"},
      {"smiles": "COc1cc(C(O)C2C=CC3C(=O)N(c4ccccc4)C(=O)C3N2Nc2ccccc2)cc(OC)c1OC", "note": "(stereo unspecified)", "z-score": "-0.522 (inactive)"},
      {"smiles": "C=CCC(OC(C)=O)[C@@H]1[C@@H](N(Cc2ccc(-c3ccccc3)cc2)C(=O)c2cccc3ccccc23)c2cc(OCCCO)ccc2N1C(=O)Cc1ccc(OC)cc1", "note": "(stereo partly specified)", "z-score": "0.0017 (inactive)"},
      {"smiles": "Cc1ccc(N2C(=O)c3ccccc3[C@](C)(C(=O)NCCCN(C)C)[C@@H]2c2ccc(CO)cc2)nc1", "z-score": "-0.321 (inactive)"},
      {"smiles": "CCOC(=O)C[C@H]1[C@H](OC(=O)Cc2ccc3c(c2)OCO3)[C@@H](NC(=O)Cc2ccc(OC)cc2)c2cc(OCCCO)ccc2N1C(=O)Cc1ccc(OC)cc1", "z-score": "-1.19 (inactive)"},
      {"smiles": "O=C1N(CCS(=O)(=O)c2ccccc2)c2ccccc2C[C@]12N=C(c1ccc(OCCCO)cc1)O[C@@H]2c1ccccc1", "z-score": "-0.357 (inactive)"},
      {"smiles": "C=CCOC(=O)[C@@H]1[C@H]2C(=O)O[C@H](c3ccccc3)[C@H](c3ccccc3)N2[C@H](c2ccc(OCCOC(=O)[C@H]3C[C@H]4C(=O)N5CCC[C@H]5C(=O)N4[C@H]3c3cccc(OCCO)c3)cc2)[C@@]12C(=O)Nc1ccc(I)cc12", "z-score": "-0.434 (inactive)"},
      {"smiles": "COc1ccc([Si](C)(C)[C@H]2[C@H](CC(=O)N3Cc4ccccc4C[C@H]3CO)O[C@@]3(C(=O)N(c4ccccc4)c4ccccc43)[C@@H]2C)cc1", "z-score": "-0.786 (inactive)"},
      {"smiles": "CCN(CC)c1ccc(N2CC=CC34O[C@@H]5C=CCCOC(=O)C5[C@H]3C(=O)N(C(C)CO)[C@@H]4C2=O)cc1", "note": "(stereo partly specified)", "z-score": "0.865 (inactive)"},
      {"smiles": "COCCOC(=O)N1C(=O)[C@@]2(c3cc(C#CC4(O)CCCCCC4)ccc31)[C@H](c1ccc(O)cc1)N1[C@H](c3ccccc3)[C@H](c3ccccc3)OC(=O)[C@H]1[C@@H]2C(=O)N1CCCCCCC1", "z-score": "0.244 (inactive)"},
      {"smiles": "COC(=O)[C@@]1(Cc2ccc(F)cc2)[C@H]2c3cc(C(=O)N(C)C)n(C)c3C[C@H]2CN1C(=O)c1ccccc1", "z-score": "0.633 (inactive)"},
      {"smiles": "O=C(NC1CC1)[C@@H]1c2ccccc2C(=O)N(Cc2cc(C(F)(F)F)cc(C(F)(F)F)c2)[C@H]1c1ccc(CO)cc1", "z-score": "-0.394 (inactive)"},
      {"smiles": "COc1ccc(C(O)C2C=CC3C(=O)NC(=O)C3N2Nc2ccc(Cl)cc2Cl)c2ccccc12", "note": "(stereo unspecified)", "z-score": "0.175 (inactive)"},
      {"smiles": "O=C(NCCN1CCOCC1)[C@@H]1c2ccccc2C(=O)N(Cc2ccccc2C(F)(F)F)[C@H]1c1ccc(CO)cc1", "z-score": "0.371 (inactive)"},
      {"smiles": "CN(C)CCCCNC(=O)[C@H]1C[C@H]2C(=O)N3CCC[C@H]3C(=O)N2[C@H]1c1cccc(OCCO)c1", "z-score": "0.0695 (inactive)"},
      {"smiles": "COc1ccc(CCNC(=O)[C@@H]2c3ccccc3C(=O)N(Cc3ccccc3OC)[C@H]2c2ccc(CO)cc2)cc1", "z-score": "-0.213 (inactive)"},
      {"smiles": "CC(C)OC(=O)CC(=O)CC(O)c1cccc([N+](=O)[O-])c1", "note": "(stereo unspecified)", "z-score": "-0.299 (inactive)"},
      {"smiles": "CCOC(=O)C[C@H]1[C@H](OC(=O)c2cc3ccccc3oc2=O)[C@@H](NC(=O)CC(C)C)c2cc(OCCCO)ccc2N1C(=O)Cc1ccc(OC)cc1", "z-score": "-0.268 (inactive)"},
      {"smiles": "CC1=C([C@H](O)CCc2ccccc2)[C@H](CO)n2c(=O)n(-c3ccccc3)c(=O)n2C1", "z-score": "-0.906 (inactive)"},
      {"smiles": "CC(C)(C)N1CC=CC23O[C@@H]4C=CCCOC(=O)C4[C@H]2C(=O)N(CCCCCCO)[C@@H]3C1=O", "note": "(stereo partly specified)", "z-score": "0.222 (inactive)"},
      {"smiles": "CCCCCC1=C2CNC(CC(C)C)(C(=O)OC)C=C2C(C)C1=O", "note": "(stereo unspecified)", "z-score": "0.856 (inactive)"},
      {"smiles": "O=C1C=C(c2ccccc2)C(=O)C2=C1CC([C@H]1Oc3ccccc3S(=O)(=O)N3CCC[C@@H]13)=CC2", "z-score": "0.334 (inactive)"},
      {"smiles": "O=C1C[C@@](C(=O)O)(c2ccc([N+](=O)[O-])cc2)[C@@H](c2ccc(CO)cc2)N1C1CCCCC1", "z-score": "0.0584 (inactive)"},
      {"smiles": "CO[C@H]1O[C@H](CO)[C@@H](OC(=O)Nc2ccccc2-c2ccccc2)[C@H](OC(=O)Nc2ccccc2)[C@H]1OC(=O)Nc1ccccc1", "z-score": "-0.15 (inactive)"},
      {"smiles": "O=C1c2ccccc2[C@@]2(Cc3ccccc3N(Cc3ccccc3)C2=O)[C@H](c2ccc(CO)cc2)N1Cc1ccccc1Cl", "z-score": "0 (inactive)"},
      {"smiles": "CCCNC(=O)[C@@]1(c2ccc([N+](=O)[O-])cc2)CC(=O)N(C(C)C)[C@@H]1c1ccc(CO)cc1", "z-score": "-0.105 (inactive)"},
      {"smiles": "[N-]=[N+]=Nc1ccccc1C[C@@]1(C(=O)NCC(O)CO)N=C(c2ccc(OCCCO)cc2)O[C@@H]1c1ccccc1", "note": "(stereo partly specified)", "z-score": "-0.145 (inactive)"},
      {"smiles": "CC(C)C[C@@H]1NC(=O)[C@@H]2C[C@H](C(=O)NCCCCCCNC(=O)CS)[C@H](c3cccc(OCCO)c3)N2C1=O", "z-score": "-0.358 (inactive)"},
      {"smiles": "CC(=O)NCCCC[C@@H]1NC(=O)[C@H]2C[C@@H](C(=O)NCCCCCCNC(=O)CS)[C@@H](c3cccc(OCCO)c3)N2C1=O", "z-score": "1.23 (inactive)"},
      {"smiles": "O=C1[C@@H]2[C@@H](CC(COc3ccccc3)=C([C@H](O)CCc3ccccc3)[C@@H]2CO)C(=O)N1Cc1ccccc1", "z-score": "-0.945 (inactive)"},
      {"smiles": "O=C(NCC(O)CO)[C@@]1(CCS(=O)(=O)c2ccccc2)N=C(c2ccc(OCCCO)cc2)O[C@H]1c1ccccc1", "note": "(stereo partly specified)", "z-score": "-0.282 (inactive)"},
      {"smiles": "CN(C)c1ccc(C(O)C2C=CC3C(=O)N(Cc4ccccc4)C(=O)C3N2n2cnnc2)cc1", "note": "(stereo unspecified)", "z-score": "-1.58 (inactive)"},
      {"smiles": "COCCOC(=O)N1C(=O)[C@@]2(c3cc(C#CCC(C(=O)OC)C(=O)OC)ccc31)[C@H](C(=O)Nc1nc3ccccc3s1)[C@H]1C(=O)O[C@H](c3ccccc3)[C@H](c3ccccc3)N1[C@@H]2c1ccc(OCCO)cc1", "z-score": "0.611 (inactive)"}
    ]}
  ]
}
